Among the data in PubChem BioAssay (EPA / NIEHS) are outcome and AC50 values, retold here.

Usually AC50 stands for the midpoint of the concentration-response curve, whichever way the signal moves.

A short description of assay [1]: CEETOX_H295R_OHPREG_noMTC: CeeTox H295R High-throughput Steroidogenesis Assay for OH-Pregnenolone (OHPREG), maximum tolerated concentration (MTC) filtered results only (AID 2283912; active = hit-call score of the fitted dose curve at least 0.9, where 1 is the maximum; inactive = score below 0.9). The settings on record: actives raise or lower the signal. The procedure, abridged:
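H295R human adrenal cells, forskolin-prestimulated (10 uM, 48 h), then exposed to test chemical in 0.1% DMSO for 48 h. 17alpha-hydroxypregnenolone in medium measured by HPLC-MS/MS after MTBE extraction; bidirectional fit versus DMSO, concentrations not MTC-filtered.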

Assay [2] can be described thus: CEETOX_H295R_OHPROG_noMTC: CeeTox H295R High-throughput Steroidogenesis Assay for OH-Progesterone (OHPROG), maximum tolerated concentration (MTC) filtered results only (AID 2283914; active = hit-call score of the fitted dose curve at least 0.9, where 1 is the maximum; inactive = score below 0.9). The settings on record: actives raise or lower the signal. The gist of the method:
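H295R human adrenal cells prestimulated 48 h with 10 uM forskolin, then exposed 48 h to test chemical (0.1% DMSO final). Medium 17alpha-hydroxyprogesterone extracted with MTBE, quantified by HPLC-MS/MS; bidirectional fit versus DMSO, concentrations not MTC-filtered.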

Assay [3] is described as follows: CEETOX_H295R_ANDR_noMTC: CeeTox H295R High-throughput Steroidogenesis Assay for Androstenedione (ANDR), maximum tolerated concentration (MTC) filtered results only (AID 2283915; active = hit-call score of the fitted dose curve at least 0.9, where 1 is the maximum; inactive = score below 0.9). The settings on record: actives raise or lower the signal. The gist of the method:
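H295R cells, passage 10 or below, prestimulated 48 h with 10 uM forskolin, then exposed 48 h to chemical in 0.1% DMSO. Medium androstenedione extracted with MTBE, quantified by HPLC-MS/MS; concentrations not MTC-filtered; bidirectional fit versus DMSO.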

The nature of assay [4]: CEETOX_H295R_PROG_noMTC: CeeTox H295R High-throughput Steroidogenesis Assay for Progesterone (PROG), maximum tolerated concentration (MTC) filtered results only (AID 2283920; active = hit-call score of the fitted dose curve at least 0.9, where 1 is the maximum; inactive = score below 0.9). The settings on record: actives raise or lower the signal. The gist of the method: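 H295R human adrenal cells were prestimulated 48 h with 10 uM forskolin, then exposed 48 h to test chemical (0.1% DMSO final). Progesterone in medium was quantified by HPLC-MS/MS; bidirectional fitting versus DMSO, concentrations not MTC-filtered.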

Assay [5] is described as follows: CEETOX_H295R_TESTO_noMTC: CeeTox H295R High-throughput Steroidogenesis Assay for Testosterone (TESTO), maximum tolerated concentration (MTC) filtered results only (AID 2283924; active = hit-call score of the fitted dose curve at least 0.9, where 1 is the maximum; inactive = score below 0.9). The settings on record: actives raise or lower the signal. The procedure, abridged:
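H295R cells prestimulated 48 h with 10 uM forskolin, then exposed 48 h to chemicals in 0.1% DMSO final. Testosterone in medium quantified by MTBE extraction and HPLC-MS/MS; bidirectional fit versus DMSO, concentrations […] filtered by MTT-based maximum tolerated concentration.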

Assay [6] concerns Sodium/Iodide Symporter (NIS), SLC5A5 (gene 6528). Nature of the assay: CPHEA_Stoker_NIS_Inhibition_RAIU: CPHEA's Radioactive Iodide Uptake (RAIU) Assay for Sodium/Iodide Symporter (NIS) Inhibition, Stoker and Laws Labs (AID 2283841). The gist of the method:
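Test chemicals, six concentrations from 0.001 to 100uM in 0.5% DMSO, were co-incubated with carrier-free 125I (final 329pM) on hNIS-HEK293T-EPA monolayers in pH 7.4 HEPES-buffered HBSS. Plates stood 2 hours at room temperature, then were washed cold and counted.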

Assay [7] is described as follows: CPHEA_Stoker_NIS_Cytotoxicity: Cytotoxicity Assessment for CPHEA's Radioactive Iodide Uptake (RAIU) Assay for Sodium/Iodide Symporter (NIS) Inhibition, Stoker and Laws Labs (AID 2283897). The procedure, abridged:
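Viability in hNIS-HEK293T-EPA cells is scored as a drop in luciferase-detected ATP following 2-hour room-temperature exposure (0.001–100uM; triplicate wells, three cell passages), with DMSO as negative control.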

In assay [8] the target is frog Thyroid hormone Receptor alpha (TRa), thra-a (gene 397942) (UniProt P15204). Nature of the assay: ATG_frTRa_XSP2: Attagene TRANS-FACTORIAL Multi-Species (XSP2) HepG2 Assay for frog Thyroid hormone Receptor alpha (TRa) (AID 2283839). The procedure, abridged: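 Frog thyroid receptor alpha was tested as an exogenous NR-Gal4 fusion in transiently transfected HepG2 cells. After 24 h chemical treatment, reporter mRNA induction was quantified by RT-PCR and capillary electrophoresis, with gain-of-signal analysed relative to DMSO.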

The target of assay [9] is human Thyroid hormone Receptor beta (TRb), THRB (gene 7068) (UniProt P10828). As to the kind of experiment: ATG_hTRb_XSP2: Attagene TRANS-FACTORIAL Multi-Species (XSP2) HepG2 Assay for human Thyroid hormone Receptor beta (TRb) (AID 2283840).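 Also: actives raise reporter mRNA so potency reflects agonist-like gain of signal.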 The gist of the method: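 In this cell-based multiplex, HepG2 liver cells carrying transfected GAL4-UAS reporter constructs are exposed to chemical for 24 hours, then reporter transcripts are measured by RT-PCR with capillary electrophoresis, scored as gain of signal against DMSO.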

Assay [10] in a line: CEETOX_H295R_11DCORT_noMTC: CeeTox H295R High-throughput Steroidogenesis Assay for 11-Deoxycortisol (11DCORT), maximum tolerated concentration (MTC) filtered results only (AID 2283911; active = hit-call score of the fitted dose curve at least 0.9, where 1 is the maximum; inactive = score below 0.9). The settings on record: actives raise or lower the signal. The procedure, abridged: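 Readout is 11-deoxycortisol in culture medium by reverse-phase HPLC with MS/MS, after 48 h chemical treatment of forskolin-primed H295R cells. Values are relative to DMSO and unfiltered for cytotoxicity.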

The nature of assay [11]: CEETOX_H295R_CORTISOL_noMTC: CeeTox H295R High-throughput Steroidogenesis Assay for Cortisol, maximum tolerated concentration (MTC) filtered results only (AID 2283916; active = hit-call score of the fitted dose curve at least 0.9, where 1 is the maximum; inactive = score below 0.9). The settings on record: actives raise or lower the signal. The procedure, abridged:
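H295R adrenal cells were pre-stimulated 48 h with 10 uM forskolin, then exposed 48 h to test chemical in 0.1% DMSO. Medium cortisol was measured by MTBE extraction and HPLC-MS/MS; bidirectional fit versus DMSO, concentrations not MTC-filtered.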

Assay [12] can be described thus: CEETOX_H295R_CORTIC_noMTC: CeeTox H295R High-throughput Steroidogenesis Assay for Corticosterone (CORTIC), maximum tolerated concentration (MTC) filtered results only (AID 2283917; active = hit-call score of the fitted dose curve at least 0.9, where 1 is the maximum; inactive = score below 0.9). The settings on record: actives raise or lower the signal. The gist of the method: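 H295R, 10 uM forskolin prestim 48 h → test chem (0.1% DMSO final) 48 h → media MTBE extraction → HPLC-MS/MS corticosterone. Bidirectional fit vs DMSO baseline; no MTT-based MTC filtering.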

The nature of assay [13]: CEETOX_H295R_DOC_noMTC: CeeTox H295R High-throughput Steroidogenesis Assay for DOC, maximum tolerated concentration (MTC) filtered results only (AID 2283918; active = hit-call score of the fitted dose curve at least 0.9, where 1 is the maximum; inactive = score below 0.9). The settings on record: actives raise or lower the signal. The gist of the method: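 H295R cells prestimulated 48 h with 10 uM forskolin, then exposed 48 h to test chemical (0.1% DMSO final). Medium 11-deoxycorticosterone extracted with MTBE, quantified by HPLC-MS/MS; bidirectional fit versus DMSO, concentrations not MTC-filtered.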

In assay [14] the target is Thyroid hormone receptor alpha (Rattus norvegicus) + Thyroid hormone receptor beta (Rattus norvegicus) (UniProt P18113+P63059). Nature of the assay: TOX21_TR_LUC_GH3_Agonist_Followup: Tox21 GH3 Thyroid Hormone Receptor Agonism Luciferase Follow-Up Assay (AID 2283939). The gist of the method: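 Rat GH3 cells (1,500/well) in serum-free assay medium, treated with 15-point series, 92 uM to 5 nM final, for 24 h at 37C. Luciferase via ONE-Glo luminescence; gain of signal fitted against DMSO, T3 positive control.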

For assay [15], the target named is human Thyroid hormone Receptor alpha (TRa), THRA (gene 7067) (UniProt P10827). Nature of the assay: ATG_hTRa_XSP2: Attagene TRANS-FACTORIAL Multi-Species (XSP2) HepG2 Assay for human Thyroid hormone Receptor alpha (TRa) (AID 2283838). The procedure, abridged:
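HepG2 cells were transiently transfected with GAL4-UAS reporter units for chimeric human TRa-Gal4 and dosed for 24 hours, with 3 nM 6-alpha-fluorotestosterone and 1.5 nM norgestrel present. Reporter mRNA was quantified by RT-PCR, FAM labelling and capillary electrophoresis, with gain of signal fitted versus DMSO.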

Structures are written as SMILES. Inconclusive results are not listed. The source made the active and inactive calls. The calls were made as follows, unless noted: active = hit-call score of the fitted dose curve at least 0.9, where 1 is the maximum; inconclusive = response in the unintended direction; inactive = score below 0.9.

Chain of human Thyroid hormone Receptor beta (TRb), THRB (gene 7068) (P10828 whole entry, looked up, the tested form may be a part): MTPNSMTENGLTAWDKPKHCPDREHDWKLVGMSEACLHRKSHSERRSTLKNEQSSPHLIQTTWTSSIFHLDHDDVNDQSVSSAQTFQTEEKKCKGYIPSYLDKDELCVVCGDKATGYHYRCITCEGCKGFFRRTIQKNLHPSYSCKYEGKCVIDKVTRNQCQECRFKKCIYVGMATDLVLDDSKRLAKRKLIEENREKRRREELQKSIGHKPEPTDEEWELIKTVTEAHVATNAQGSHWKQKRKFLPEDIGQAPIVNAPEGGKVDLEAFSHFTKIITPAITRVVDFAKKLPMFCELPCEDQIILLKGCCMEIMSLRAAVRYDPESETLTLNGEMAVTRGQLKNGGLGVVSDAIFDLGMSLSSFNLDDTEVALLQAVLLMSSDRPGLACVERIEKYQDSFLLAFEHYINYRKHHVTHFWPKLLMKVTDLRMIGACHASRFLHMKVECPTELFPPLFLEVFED
Chain of frog Thyroid hormone Receptor alpha (TRa), thra-a (gene 397942) (P15204 whole entry, looked up, the tested form may be a part): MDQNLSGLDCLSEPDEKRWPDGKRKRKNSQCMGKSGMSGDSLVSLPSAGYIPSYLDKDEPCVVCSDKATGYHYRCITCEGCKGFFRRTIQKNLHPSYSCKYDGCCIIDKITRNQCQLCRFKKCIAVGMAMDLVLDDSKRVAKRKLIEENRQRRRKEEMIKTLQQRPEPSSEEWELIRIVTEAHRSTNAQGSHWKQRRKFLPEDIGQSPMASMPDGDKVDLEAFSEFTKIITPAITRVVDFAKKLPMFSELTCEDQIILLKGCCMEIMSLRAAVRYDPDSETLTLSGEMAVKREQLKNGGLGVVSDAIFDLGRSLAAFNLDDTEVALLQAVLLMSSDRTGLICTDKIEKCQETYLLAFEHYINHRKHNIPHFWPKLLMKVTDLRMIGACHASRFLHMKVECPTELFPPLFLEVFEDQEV
Chain of human Thyroid hormone Receptor alpha (TRa), THRA (gene 7067) (P10827 whole entry, looked up, the tested form may be a part): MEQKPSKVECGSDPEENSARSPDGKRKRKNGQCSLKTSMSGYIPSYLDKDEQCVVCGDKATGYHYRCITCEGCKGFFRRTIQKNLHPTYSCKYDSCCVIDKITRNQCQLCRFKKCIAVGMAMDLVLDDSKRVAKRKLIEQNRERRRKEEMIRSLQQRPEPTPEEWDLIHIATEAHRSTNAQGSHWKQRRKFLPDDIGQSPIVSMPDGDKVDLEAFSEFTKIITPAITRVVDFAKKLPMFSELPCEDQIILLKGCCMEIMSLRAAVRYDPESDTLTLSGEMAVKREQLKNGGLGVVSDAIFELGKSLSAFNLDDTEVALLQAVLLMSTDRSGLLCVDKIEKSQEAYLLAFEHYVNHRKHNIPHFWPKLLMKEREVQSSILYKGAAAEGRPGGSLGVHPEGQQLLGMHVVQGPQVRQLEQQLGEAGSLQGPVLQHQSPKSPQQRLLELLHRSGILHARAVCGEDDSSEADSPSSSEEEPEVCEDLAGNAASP
Chain of Thyroid hormone receptor alpha (Rattus norvegicus) + Thyroid hormone receptor beta (Rattus norvegicus) (P63059 whole entry, looked up): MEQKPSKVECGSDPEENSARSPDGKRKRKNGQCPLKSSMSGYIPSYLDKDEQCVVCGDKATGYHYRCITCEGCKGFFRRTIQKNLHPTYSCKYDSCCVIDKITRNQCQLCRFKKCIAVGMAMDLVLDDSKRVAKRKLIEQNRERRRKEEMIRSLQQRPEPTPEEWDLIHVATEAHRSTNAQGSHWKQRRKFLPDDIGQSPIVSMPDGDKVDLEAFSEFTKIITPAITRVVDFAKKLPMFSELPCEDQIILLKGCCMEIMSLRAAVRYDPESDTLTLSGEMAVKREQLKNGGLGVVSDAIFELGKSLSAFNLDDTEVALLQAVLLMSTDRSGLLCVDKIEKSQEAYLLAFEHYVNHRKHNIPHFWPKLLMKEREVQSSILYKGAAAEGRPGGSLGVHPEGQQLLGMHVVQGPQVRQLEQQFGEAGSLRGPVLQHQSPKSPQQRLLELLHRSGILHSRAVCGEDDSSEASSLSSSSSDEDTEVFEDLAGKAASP
Chain of Thyroid hormone receptor alpha (Rattus norvegicus) + Thyroid hormone receptor beta (Rattus norvegicus) (P18113 whole entry, looked up): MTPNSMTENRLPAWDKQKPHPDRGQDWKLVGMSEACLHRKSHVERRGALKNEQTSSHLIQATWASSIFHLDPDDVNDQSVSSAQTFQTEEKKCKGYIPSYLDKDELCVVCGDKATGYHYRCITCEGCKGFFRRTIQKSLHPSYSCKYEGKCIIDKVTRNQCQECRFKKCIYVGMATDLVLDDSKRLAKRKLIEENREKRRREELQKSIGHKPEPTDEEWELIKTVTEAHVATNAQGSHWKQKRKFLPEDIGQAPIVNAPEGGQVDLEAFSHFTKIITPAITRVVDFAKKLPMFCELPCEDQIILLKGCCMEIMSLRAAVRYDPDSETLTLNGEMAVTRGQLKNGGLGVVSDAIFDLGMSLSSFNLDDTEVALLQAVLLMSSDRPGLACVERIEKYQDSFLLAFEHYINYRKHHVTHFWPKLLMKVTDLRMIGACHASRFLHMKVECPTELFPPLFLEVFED

Turning to `CCCCC(CC)COC(=O)c1ccc(C(=O)OCC(CC)CCCC)cc1` (configuration not stated), the compound was classed as inactive in assay [1], in [2], in [3], in [4] and in assay [5].
Consider `O=C(CCCCCCCCc1cccnc1)N1CCC(C=C(c2ccccc2)c2ccccc2)CC1`, for which the result in [6] and in assay [7] was inactive.
Regarding `Clc1nc(Cl)c(Cl)c(Cl)c1Cl`, the call in assay [8], in assay [9], in assay [6] and in assay [7] was inactive.
In the case of `CC(C)=CCC/C(C)=C\CO`, the compound was called inactive in assay [10], in assay [1], in assay [2], in assay [3], in assay [13] and in assay [4]. In addition, the compound was called inactive in assay [5] and in assay [14]. Moreover, the half-maximal activity concentration (AC50) was 61.5 µM (active) in assay [11] and 57.7 µM (active) in assay [12].
For `Cc1[nH]cnc1C[C@H]1CCc2c(C)c3ccccc3n2C1=O`, the outcome in assay [6] and in assay [7] was inactive.
As to `Oc1ccc2c(c1)-c1ccccc1C2`, the call in assay [15], in assay [8] and in assay [9] was inactive.
With `O=C(O)c1cc(N=Nc2ccc(S(=O)(=O)Nc3ccccn3)cc2)ccc1O`, the outcome in assay [6] and in [7] was inactive.
For `O=C(O)c1cccc(N(Cc2cccnc2)c2ccc(OC(F)F)c(OC(F)F)c2)c1`, the result in [7] was inactive.
With `O=c1[nH]c2ccc(S(=O)CCN3CCC(Cc4ccc(F)cc4)CC3)cc2o1` (configuration not stated), the result in [6] and in assay [7] was inactive.
Regarding `Cn1c(=O)cc(Oc2ccc(F)cc2F)c2cnc(NCC(C)(C)O)nc21`, the result in [7] was inactive.
